Laboratory results taken from PMC7862700, “An all-to-all approach to the identification of sequence-specific readers for epigenetic DNA modifications on cytosine”.

Columns and labels:
Experiment in all cases: DAPPL (digital affinity profiling via proximity ligation, sequencing); 10 mM Tris-HCl pH 7.5, 50 mM NaCl, 1 mM DTT, 4% glycerol, room temperature, 30 min; GST-TFs on glutathione beads, 16-mer random dsDNA library, 0.1% formaldehyde crosslink after washing; high values mean tight binding
FLI1 = molecular target: T1, FLI1 (Homo sapiens, UniProt Q01543 1-452); settings: protein: recombinant; tags: N-terminal GST; dsDNA, one strand shown
T1 sequence: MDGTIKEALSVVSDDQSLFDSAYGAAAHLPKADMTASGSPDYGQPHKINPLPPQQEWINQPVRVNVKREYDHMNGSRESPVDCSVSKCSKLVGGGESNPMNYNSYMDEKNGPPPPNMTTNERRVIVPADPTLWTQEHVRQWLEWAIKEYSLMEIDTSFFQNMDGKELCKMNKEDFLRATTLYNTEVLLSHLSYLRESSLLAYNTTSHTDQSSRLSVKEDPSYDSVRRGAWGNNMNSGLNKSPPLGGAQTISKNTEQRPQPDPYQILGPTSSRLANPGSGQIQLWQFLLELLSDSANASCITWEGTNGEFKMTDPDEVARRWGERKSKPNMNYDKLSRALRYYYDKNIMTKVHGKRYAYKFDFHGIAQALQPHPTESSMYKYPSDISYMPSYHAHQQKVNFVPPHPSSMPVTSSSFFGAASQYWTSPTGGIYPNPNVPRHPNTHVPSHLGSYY
Summary of the method: (§1)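 Pools of DNA-barcoded human transcription factors, expressed in yeast as GST fusions on glutathione beads and combined with a tag-only sample, were incubated with 200 nmole of a 16-mer random double-stranded DNA library. Incubation took 30 min at room temperature in Tris/NaCl/DTT/glycerol buffer and was followed by washing, 0.1% formaldehyde crosslinking, proximity ligation (BsaI/T4 ligase, 1 h, 37 °C), PCR amplification and sequencing on an Illumina NextSeq500. Binding signal is the ratio of a hexamer's read frequency for a factor to its frequency for the tag-only sample.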

ELK1 = molecular target: T2, ELK1 (Homo sapiens, UniProt P19419 1-428); settings: protein: recombinant; tags: N-terminal GST; dsDNA, one strand shown
T2 sequence: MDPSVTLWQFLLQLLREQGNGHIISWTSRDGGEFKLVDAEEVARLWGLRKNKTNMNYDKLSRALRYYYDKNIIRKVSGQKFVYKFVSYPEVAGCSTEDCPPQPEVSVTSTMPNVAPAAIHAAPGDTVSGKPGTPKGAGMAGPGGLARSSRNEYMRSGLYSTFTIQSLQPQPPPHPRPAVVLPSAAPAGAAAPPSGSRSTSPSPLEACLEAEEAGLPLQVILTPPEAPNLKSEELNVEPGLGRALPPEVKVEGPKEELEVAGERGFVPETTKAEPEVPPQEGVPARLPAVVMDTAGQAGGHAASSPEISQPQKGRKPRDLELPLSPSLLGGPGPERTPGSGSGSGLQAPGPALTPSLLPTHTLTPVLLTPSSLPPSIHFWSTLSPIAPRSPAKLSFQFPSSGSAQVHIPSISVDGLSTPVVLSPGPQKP
Summary of the method: as §1

GABPA = molecular target: T3, GABPA (Homo sapiens, UniProt Q06546 1-454); settings: protein: recombinant; tags: N-terminal GST; dsDNA, one strand shown
T3 sequence: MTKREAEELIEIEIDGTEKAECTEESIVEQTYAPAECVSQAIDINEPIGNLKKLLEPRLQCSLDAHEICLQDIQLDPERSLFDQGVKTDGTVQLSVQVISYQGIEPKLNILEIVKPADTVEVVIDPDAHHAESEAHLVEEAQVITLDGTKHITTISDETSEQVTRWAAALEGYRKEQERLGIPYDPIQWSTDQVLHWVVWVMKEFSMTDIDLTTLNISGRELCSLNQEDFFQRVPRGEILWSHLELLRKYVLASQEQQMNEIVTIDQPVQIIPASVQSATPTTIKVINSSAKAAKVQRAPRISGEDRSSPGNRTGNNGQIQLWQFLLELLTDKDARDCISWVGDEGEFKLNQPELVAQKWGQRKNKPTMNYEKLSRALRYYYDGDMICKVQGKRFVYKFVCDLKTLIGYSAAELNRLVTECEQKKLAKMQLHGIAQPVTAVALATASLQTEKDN
Summary of the method: as §1

ERG = molecular target: T4, ERG (Homo sapiens, UniProt P11308 1-479); settings: protein: recombinant; tags: N-terminal GST; dsDNA, one strand shown
T4 sequence: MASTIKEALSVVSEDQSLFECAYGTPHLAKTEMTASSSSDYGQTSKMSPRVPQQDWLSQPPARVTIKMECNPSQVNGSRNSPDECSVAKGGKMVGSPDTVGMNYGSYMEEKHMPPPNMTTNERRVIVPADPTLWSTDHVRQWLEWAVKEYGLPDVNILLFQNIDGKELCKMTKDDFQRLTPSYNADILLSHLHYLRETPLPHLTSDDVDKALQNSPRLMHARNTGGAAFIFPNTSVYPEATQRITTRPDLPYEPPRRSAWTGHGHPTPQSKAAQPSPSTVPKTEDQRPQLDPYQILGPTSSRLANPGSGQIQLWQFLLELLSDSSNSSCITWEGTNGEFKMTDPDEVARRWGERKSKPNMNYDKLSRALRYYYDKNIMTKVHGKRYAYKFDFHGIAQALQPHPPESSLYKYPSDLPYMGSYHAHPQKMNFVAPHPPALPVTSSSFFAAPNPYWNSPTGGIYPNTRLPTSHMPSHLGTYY
Summary of the method: as §1

ELF1 = ELF1 (Homo sapiens, UniProt P32519 1-619); settings: protein: recombinant; tags: N-terminal GST; dsDNA, one strand shown
Summary of the method: as §1

EHF = molecular target: T5, EHF (Homo sapiens, UniProt Q9NZC4 1-300); settings: protein: recombinant; tags: N-terminal GST; dsDNA, one strand shown
T5 sequence: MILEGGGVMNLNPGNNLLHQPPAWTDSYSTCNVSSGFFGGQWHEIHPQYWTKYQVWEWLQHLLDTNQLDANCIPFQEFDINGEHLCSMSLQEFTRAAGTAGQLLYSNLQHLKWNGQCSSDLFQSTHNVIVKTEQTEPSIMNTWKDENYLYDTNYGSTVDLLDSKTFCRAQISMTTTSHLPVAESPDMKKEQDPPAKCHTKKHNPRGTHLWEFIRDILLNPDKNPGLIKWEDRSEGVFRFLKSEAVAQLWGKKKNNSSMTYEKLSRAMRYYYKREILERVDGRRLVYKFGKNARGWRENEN
Summary of the method: as §1

SPI1 = SPI1 (Homo sapiens, UniProt P17947 1-270); settings: protein: recombinant; tags: N-terminal GST; dsDNA, one strand shown
Summary of the method: as §1

SPIB = SPIB (Homo sapiens, UniProt Q01892 1-262); settings: protein: recombinant; tags: N-terminal GST; dsDNA, one strand shown
Summary of the method: as §1

ELK3 = molecular target: T6, ELK3 (Homo sapiens, UniProt P41970 1-407); settings: protein: recombinant; tags: N-terminal GST; dsDNA, one strand shown
T6 sequence: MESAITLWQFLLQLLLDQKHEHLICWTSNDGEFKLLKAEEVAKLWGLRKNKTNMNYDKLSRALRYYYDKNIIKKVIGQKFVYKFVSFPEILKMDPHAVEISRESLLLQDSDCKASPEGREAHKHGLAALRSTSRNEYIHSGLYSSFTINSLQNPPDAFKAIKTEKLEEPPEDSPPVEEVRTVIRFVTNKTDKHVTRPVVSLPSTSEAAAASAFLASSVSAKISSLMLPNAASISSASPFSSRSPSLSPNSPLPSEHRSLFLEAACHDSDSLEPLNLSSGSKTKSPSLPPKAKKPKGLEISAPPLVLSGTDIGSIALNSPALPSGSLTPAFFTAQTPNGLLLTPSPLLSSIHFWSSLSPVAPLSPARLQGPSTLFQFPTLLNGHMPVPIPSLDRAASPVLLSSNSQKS
Summary of the method: as §1

FEV = molecular target: T7, FEV (Homo sapiens, UniProt Q99581 1-238); settings: protein: recombinant; tags: N-terminal GST; dsDNA, one strand shown
T7 sequence: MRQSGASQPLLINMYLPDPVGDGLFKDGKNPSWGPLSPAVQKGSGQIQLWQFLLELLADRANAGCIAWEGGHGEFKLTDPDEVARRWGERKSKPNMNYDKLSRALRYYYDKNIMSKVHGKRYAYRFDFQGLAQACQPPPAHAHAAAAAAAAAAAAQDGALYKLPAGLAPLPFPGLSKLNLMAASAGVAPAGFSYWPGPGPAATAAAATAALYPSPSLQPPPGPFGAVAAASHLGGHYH
Summary of the method: as §1

ETV5 = ETV5 (Homo sapiens, UniProt P41161 1-510); settings: protein: recombinant; tags: N-terminal GST; dsDNA, one strand shown
Summary of the method: as §1

HSF1 = HSF1 (Homo sapiens, UniProt Q00613 1-529); settings: protein: recombinant; tags: N-terminal GST; chain copies: 3; dsDNA, one strand shown
Summary of the method: as §1

SPIC = molecular target: T8, SPIC (Homo sapiens, UniProt Q8N5J4 1-248); settings: protein: recombinant; tags: N-terminal GST; dsDNA, one strand shown
T8 sequence: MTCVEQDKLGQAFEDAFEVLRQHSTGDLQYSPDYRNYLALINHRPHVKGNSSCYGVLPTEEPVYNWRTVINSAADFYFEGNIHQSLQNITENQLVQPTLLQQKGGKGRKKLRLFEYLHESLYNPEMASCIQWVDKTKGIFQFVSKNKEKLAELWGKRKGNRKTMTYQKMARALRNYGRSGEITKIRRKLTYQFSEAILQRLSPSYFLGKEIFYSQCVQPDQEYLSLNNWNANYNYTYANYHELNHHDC
Summary of the method: as §1

ELF4 = ELF4 (Homo sapiens, UniProt Q99607 1-663); settings: protein: recombinant; tags: N-terminal GST; dsDNA, one strand shown
Summary of the method: as §1

ELK4 = molecular target: T9, ELK4 (Homo sapiens, UniProt P28324-2 1-405); settings: protein: recombinant; tags: N-terminal GST; dsDNA, one strand shown
T9 sequence: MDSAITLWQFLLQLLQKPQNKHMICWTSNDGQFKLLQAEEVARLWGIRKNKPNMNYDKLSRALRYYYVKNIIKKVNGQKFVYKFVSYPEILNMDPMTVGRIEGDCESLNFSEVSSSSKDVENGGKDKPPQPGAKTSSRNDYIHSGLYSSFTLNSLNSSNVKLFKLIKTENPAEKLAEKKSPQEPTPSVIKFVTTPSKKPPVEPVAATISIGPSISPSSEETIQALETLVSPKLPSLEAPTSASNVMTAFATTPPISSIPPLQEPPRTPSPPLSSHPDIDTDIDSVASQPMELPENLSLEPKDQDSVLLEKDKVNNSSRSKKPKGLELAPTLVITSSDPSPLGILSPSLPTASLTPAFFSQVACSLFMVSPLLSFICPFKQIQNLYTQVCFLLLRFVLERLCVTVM
Summary of the method: as §1

ETV2 = molecular target: T10, ETV2 (Homo sapiens, UniProt O00321 1-342); settings: protein: recombinant; tags: N-terminal GST; dsDNA, one strand shown
T10 sequence: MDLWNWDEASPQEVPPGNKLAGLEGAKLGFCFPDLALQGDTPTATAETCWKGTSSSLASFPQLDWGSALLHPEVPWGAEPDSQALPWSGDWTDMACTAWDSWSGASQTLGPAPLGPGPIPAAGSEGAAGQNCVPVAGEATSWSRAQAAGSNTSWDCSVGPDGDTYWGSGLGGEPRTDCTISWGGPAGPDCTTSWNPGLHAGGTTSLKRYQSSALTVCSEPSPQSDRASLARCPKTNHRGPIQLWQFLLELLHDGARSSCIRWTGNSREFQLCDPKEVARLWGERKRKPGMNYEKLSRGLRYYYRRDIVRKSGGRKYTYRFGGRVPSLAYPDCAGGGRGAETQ
Summary of the method: as §1

ELF3 = molecular target: T11, ELF3 (Homo sapiens, UniProt P78545 1-371); settings: protein: recombinant; tags: N-terminal GST; dsDNA, one strand shown
T11 sequence: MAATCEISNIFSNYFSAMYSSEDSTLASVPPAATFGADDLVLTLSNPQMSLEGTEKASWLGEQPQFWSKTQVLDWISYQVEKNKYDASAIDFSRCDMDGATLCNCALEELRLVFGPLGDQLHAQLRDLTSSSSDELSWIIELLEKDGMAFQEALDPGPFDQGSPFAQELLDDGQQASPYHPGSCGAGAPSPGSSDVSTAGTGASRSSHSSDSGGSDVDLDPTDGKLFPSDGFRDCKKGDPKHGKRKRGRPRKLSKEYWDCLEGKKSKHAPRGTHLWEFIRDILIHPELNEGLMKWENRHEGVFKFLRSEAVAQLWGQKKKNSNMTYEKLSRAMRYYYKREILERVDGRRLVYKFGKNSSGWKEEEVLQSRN
Summary of the method: as §1

CRX = CRX (Homo sapiens, UniProt O43186 1-299); settings: protein: recombinant; tags: N-terminal GST; dsDNA, one strand shown
Summary of the method: as §1

ETV1 = ETV1 (Homo sapiens, UniProt P50549 1-477); settings: protein: recombinant; tags: N-terminal GST; dsDNA, one strand shown
Summary of the method: as §1

Sequence of ELF1 (P32519 whole entry): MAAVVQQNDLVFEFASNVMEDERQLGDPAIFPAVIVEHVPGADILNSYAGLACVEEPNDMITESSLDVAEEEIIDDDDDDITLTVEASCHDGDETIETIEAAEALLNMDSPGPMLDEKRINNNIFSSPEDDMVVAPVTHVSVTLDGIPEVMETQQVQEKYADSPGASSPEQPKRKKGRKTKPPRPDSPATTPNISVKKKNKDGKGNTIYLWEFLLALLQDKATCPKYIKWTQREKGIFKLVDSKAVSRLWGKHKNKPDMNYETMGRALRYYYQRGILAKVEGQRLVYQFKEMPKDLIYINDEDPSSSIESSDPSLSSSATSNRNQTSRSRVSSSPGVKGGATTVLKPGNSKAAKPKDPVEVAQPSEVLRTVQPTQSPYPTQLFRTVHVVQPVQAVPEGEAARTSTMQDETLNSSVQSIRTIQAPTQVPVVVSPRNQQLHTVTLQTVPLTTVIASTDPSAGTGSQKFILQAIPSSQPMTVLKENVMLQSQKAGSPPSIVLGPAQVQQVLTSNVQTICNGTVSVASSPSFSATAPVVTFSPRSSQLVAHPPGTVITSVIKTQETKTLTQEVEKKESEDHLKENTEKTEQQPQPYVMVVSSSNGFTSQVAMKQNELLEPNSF
Sequence of CRX (O43186 whole entry): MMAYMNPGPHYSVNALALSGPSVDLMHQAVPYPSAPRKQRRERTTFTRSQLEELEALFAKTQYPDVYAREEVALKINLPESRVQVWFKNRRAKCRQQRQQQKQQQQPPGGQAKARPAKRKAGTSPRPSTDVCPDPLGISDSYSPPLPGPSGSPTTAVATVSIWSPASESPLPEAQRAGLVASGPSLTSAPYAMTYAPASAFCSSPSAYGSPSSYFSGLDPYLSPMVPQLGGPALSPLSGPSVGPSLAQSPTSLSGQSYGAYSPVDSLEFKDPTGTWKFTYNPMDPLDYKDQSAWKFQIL
Sequence of ETV5 (P41161 whole entry): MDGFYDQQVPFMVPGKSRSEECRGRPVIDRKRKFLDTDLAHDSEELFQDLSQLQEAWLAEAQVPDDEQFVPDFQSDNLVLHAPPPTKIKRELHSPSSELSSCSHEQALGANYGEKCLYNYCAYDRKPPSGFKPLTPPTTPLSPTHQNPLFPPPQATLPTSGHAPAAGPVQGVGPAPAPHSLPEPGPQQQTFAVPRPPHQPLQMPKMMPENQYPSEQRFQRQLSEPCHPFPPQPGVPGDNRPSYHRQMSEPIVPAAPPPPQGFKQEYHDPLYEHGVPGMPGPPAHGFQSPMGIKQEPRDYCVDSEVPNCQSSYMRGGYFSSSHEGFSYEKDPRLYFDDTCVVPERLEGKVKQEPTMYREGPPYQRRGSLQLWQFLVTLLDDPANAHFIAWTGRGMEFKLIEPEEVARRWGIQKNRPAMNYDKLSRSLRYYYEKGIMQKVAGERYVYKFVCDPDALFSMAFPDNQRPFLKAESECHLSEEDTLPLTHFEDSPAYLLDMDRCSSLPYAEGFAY
Sequence of ETV1 (P50549 whole entry): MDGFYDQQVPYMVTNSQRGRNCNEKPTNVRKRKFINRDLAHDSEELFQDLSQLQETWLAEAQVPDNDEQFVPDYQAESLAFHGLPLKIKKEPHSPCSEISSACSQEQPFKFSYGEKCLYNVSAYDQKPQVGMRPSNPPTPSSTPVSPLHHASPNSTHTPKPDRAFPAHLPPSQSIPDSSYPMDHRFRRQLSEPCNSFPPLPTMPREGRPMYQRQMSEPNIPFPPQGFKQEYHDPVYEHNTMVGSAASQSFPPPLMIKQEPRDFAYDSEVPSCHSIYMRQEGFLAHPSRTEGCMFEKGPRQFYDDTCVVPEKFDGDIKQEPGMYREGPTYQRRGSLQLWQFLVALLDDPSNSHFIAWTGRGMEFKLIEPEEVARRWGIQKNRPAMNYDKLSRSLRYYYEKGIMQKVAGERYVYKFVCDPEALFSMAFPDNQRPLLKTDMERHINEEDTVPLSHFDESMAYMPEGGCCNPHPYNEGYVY
Sequence of ELF4 (Q99607 whole entry): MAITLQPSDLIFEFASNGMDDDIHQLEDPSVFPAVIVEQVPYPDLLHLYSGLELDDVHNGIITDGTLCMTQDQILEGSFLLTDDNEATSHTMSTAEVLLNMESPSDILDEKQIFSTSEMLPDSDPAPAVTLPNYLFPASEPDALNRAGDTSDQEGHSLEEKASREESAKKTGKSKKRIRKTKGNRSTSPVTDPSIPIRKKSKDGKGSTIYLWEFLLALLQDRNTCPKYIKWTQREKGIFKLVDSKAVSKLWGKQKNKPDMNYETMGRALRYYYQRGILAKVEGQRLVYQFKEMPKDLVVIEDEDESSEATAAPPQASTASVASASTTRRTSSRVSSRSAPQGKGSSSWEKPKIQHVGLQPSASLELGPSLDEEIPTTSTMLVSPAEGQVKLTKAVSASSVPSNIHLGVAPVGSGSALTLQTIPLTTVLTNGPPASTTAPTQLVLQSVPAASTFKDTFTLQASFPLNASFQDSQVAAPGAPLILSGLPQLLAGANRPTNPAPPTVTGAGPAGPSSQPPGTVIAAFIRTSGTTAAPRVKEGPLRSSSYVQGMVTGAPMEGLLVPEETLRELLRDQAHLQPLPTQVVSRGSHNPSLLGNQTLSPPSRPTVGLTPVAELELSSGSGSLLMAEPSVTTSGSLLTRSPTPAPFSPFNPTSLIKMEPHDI
Sequence of SPIB (Q01892 whole entry): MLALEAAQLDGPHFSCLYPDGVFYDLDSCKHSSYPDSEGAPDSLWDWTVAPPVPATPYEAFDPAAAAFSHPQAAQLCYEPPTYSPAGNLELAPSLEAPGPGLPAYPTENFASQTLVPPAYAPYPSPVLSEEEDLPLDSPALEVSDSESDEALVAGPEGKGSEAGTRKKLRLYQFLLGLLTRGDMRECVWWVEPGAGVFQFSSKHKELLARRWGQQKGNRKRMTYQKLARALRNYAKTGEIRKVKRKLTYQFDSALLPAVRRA
Sequence of HSF1 (Q00613 whole entry): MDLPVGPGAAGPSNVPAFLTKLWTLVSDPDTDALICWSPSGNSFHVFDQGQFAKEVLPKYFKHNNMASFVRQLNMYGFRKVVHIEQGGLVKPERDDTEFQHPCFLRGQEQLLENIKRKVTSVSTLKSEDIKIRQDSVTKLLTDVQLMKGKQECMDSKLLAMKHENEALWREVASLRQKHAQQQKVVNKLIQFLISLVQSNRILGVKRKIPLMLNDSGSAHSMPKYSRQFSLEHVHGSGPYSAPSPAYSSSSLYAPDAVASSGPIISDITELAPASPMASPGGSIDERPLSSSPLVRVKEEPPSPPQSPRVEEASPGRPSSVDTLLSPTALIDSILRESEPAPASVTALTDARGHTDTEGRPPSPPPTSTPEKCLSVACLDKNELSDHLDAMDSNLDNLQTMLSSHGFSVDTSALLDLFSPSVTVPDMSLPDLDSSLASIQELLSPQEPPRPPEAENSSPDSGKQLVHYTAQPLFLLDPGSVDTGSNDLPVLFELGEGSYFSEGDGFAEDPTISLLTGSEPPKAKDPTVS

TCCATG
binding signal (FLI1): 1.17 fold enrichment (6-mer frequency, TF over GST control)
binding signal (ELK1): 1.18 fold enrichment (6-mer frequency, TF over GST control)
binding signal (GABPA): 1.1 fold enrichment (6-mer frequency, TF over GST control)
binding signal (ERG): 1.09 fold enrichment (6-mer frequency, TF over GST control)
binding signal (ELF1): 1.11 fold enrichment (6-mer frequency, TF over GST control)
binding signal (EHF): 1.17 fold enrichment (6-mer frequency, TF over GST control)
binding signal (SPI1): 1.1 fold enrichment (6-mer frequency, TF over GST control)
binding signal (SPIB): 1.13 fold enrichment (6-mer frequency, TF over GST control)
binding signal (ELK3): 1.24 fold enrichment (6-mer frequency, TF over GST control)
binding signal (FEV): 1.11 fold enrichment (6-mer frequency, TF over GST control)
binding signal (ETV5): 1.2 fold enrichment (6-mer frequency, TF over GST control)
binding signal (HSF1): 1.1 fold enrichment (6-mer frequency, TF over GST control)
binding signal (SPIC): 1.05 fold enrichment (6-mer frequency, TF over GST control)
binding signal (ELF4): 1.16 fold enrichment (6-mer frequency, TF over GST control)
binding signal (ELK4): 1.25 fold enrichment (6-mer frequency, TF over GST control)
binding signal (ETV2): 1.2 fold enrichment (6-mer frequency, TF over GST control)
binding signal (ELF3): 1.25 fold enrichment (6-mer frequency, TF over GST control)
binding signal (CRX): 1.13 fold enrichment (6-mer frequency, TF over GST control)
binding signal (ETV1): 1.09 fold enrichment (6-mer frequency, TF over GST control)
